In the library only some 3.4% were active in any assay of this set; here they are far more common.
TWEAK Fn14 block = inhibitors of TWEAK-Fn14 signaling, primary screen, luciferase reporter cells, uHTS. TWEAK-stimulated Fn14 reporter cells, luciferase luminescence, 8 h. inhibition, % at 10 µM. 360,000 tested, 2% active. AID 1159606, 2016; in the data active means inhibition above about 50%
TROY signal inh = inhibitors of TROY-driven NF-kB signaling, primary screen, Q293 LMP1-TROYcd cells, NF-kB luciferase, uHTS. Q293 LMP1-TROYcd NF-kB luciferase reporter, 4 h. inhibition, % at 10 µM. 360,000 tested, 0.98% active;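 active means compounds whose plate-normalised and pattern-corrected inhibition of the luciferase reporter signal at the single screening dose is 50% or more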
LMP1 NFkB inh = EBV LMP1-driven NF-kappaB luciferase reporter inhibitors, primary screen, cell-based, luminescence, single point; 350,000 tested, 0.69% active; inhibition, % at 12.5 µM; LMP1-induced NF-kappaB luciferase reporter cells; in the data active means inhibition above about 41%; inconclusive means no clear call, values can overlap the other calls
TRPM1 prom inh = inhibitors of MITF-dependent TRPM1 promoter reporter, primary screen, cell-based, SK-MEL-5, single point, luciferase; SK-MEL-5 TRPM1 promoter luciferase, 24 h; inhibition, % at 12.5 µM; AID 488899, 2010; 330,000 tested, 0.83% active;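 active means mean inhibition across replicates of 60% or more, whatever share of single replicates reaches that level; inconclusive means some that reach 60%, reason not given; inactive means mean inhibition across replicates below 60%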
Shn3 3UTR inh = reduction of Shn3 3'UTR firefly luciferase signal, primary screen, Schnurri-3 inhibitor project, cell-based, Clone20 osteoblasts, set 2; Clone20 osteoblast Shn3 3'UTR firefly luciferase, 24 h; inhibition, % at 12.5 µM; 360,000 tested, 0.52% active;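 active means mean inhibition of at least 75% with every replicate also reaching 75%; inconclusive means mean inhibition at least 75% but some replicate below; inactive means mean inhibition below 75%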
HIF-2a block = HIF-2a reporter inhibitors, primary screen, luminescence, 786-0 RCC cells; AID 624352, 2012; 360,000 tested, 0.72% active; 786-0 RCC cells HIF-2a reporter, luciferase luminescence, overnight; inhibition, % at 18.8 µM;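 active means inhibition of the luminescence signal of 40% or more relative to plate controls, in a single-dose primary screen at 18.75 µM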
Hits are given with their value; - = inactive; ? = inconclusive; . = not tested or not shown.

SMILES | TWEAK Fn14 block | TROY signal inh | LMP1 NFkB inh | TRPM1 prom inh | Shn3 3UTR inh | HIF-2a block
Cn1c(CNc2cccc(Cl)c2)nnc1SCC(=O)OC1CCCCC1 | - | - | - | - | - | -
Fc1cccc(Cl)c1Cn1nnc(-c2ccc3c(c2)OCO3)n1 | 53.8 | - | - | - | - | -
O=C(O)c1ccc(N/N=C/c2ccncc2)cc1 | - | - | - | - | - | -
CN1CCN(C(=O)/C(=C/c2ccc([N+](=O)[O-])cc2)NC(=O)c2ccccc2)CC1 | 53.8 | - | - | - | - | -
COc1ccc(NC(=O)C2(C)CCN2C(=O)C(C)C)cc1F (stereo not drawn) | - | - | . | . | - | -
CC(=O)Nc1ccc(NC(=O)COc2ccc(Cl)cc2Cl)cc1 | - | - | - | . | - | -
COc1cc([N+](=O)[O-])cc(/C=C2/SC(=S)N(Cc3ccccc3)C2=O)c1O | 70.0 | - | - | - | - | -
CCCCn1cnc2c(sc3nc4c(cc32)CSC(C)(C)C4)c1=O | - | - | - | - | - | -
O=C(Nc1cccc2ccccc12)NC1Cc2ccccc2C1 | 89 | 57 | - | - | - | -
COc1ccccc1CCC(=O)N1CCN(S(=O)(=O)c2cc(C(F)(F)F)ccc2Cl)CC1 | - | - | - | - | - | -
CC(C)c1ccc(OCc2nc(-c3ccccn3)no2)c(Br)c1 | - | - | - | - | - | -
CC(=O)NNc1nc2ccccc2s1 | 89.5 | 83.5 | - | - | - | -
Cc1cccc(C)c1NC(=O)CNC(=O)c1ccc(COc2ccccc2)cc1 | - | - | - | - | - | -
O=C(Nc1ccc(Cl)cc1)c1ccc2snnc2c1 | - | - | 80 | - | - | -
O=C(COc1ccc(Br)cc1CNCCCN1CCOCC1)Nc1ccccc1 | - | - | - | - | - | -
O=C(NCc1ccccc1)Nc1cccn(Cc2ccccc2Cl)c1=O | - | - | - | - | - | -
NS(=O)(=O)c1cccc(NC(=O)CNC(=O)CC23CC4CC(CC(C4)C2)C3)c1 | - | 52.3 | - | - | - | -
C=C(C(=O)c1ccccc1)C(C)CC(=O)c1ccccc1 (stereo not drawn) | 63 | - | - | - | - | -
Cn1c(C(=O)OCC(=O)NCCc2ccccc2)cc2sccc21 | 53 | - | - | - | - | -
CCOc1ccc(NC(=S)N2CCC(NC(=O)c3ccco3)CC2)cc1 | - | - | - | - | - | -
Cc1nn(C)cc1/C=C/C(=O)c1ccccc1 | - | - | - | - | - | -
Cc1ccc(NC(=O)CCNC(=O)c2ccccc2Cl)cc1S(=O)(=O)N1CCCCCC1 | - | - | - | - | - | -
Cc1ccc(NC(=O)CSc2nn(-c3ccccc3)c(=S)s2)cc1S(=O)(=O)N(C)C | 78.8 | - | - | - | - | -
C=CC[n+]1c(-c2ccc(OC)c(OC)c2)csc1NNC(=O)Nc1ccccc1 | - | - | - | - | 90.5 | -
COc1cc2oc(=O)cc(-c3ccc(-c4ccc(N(C)C)cc4)cc3)c2c(OC)c1OC | 92 | 71 | 42 | - | - | -
SMILES | TWEAK Fn14 block | TROY signal inh | LMP1 NFkB inh | TRPM1 prom inh | Shn3 3UTR inh | HIF-2a block
Cn1c(=O)c2cc(NC(=O)NCc3ccc(F)cc3)ccc2n1Cc1cccc(C(F)(F)F)c1 | - | - | . | . | - | -
O=C1[C@H]2[C@@H](c3ccc(C(F)(F)F)cc3)N[C@]3(CCCN(Cc4ccco4)C3=O)[C@H]2C(=O)N1Cc1ccccc1 | - | - | - | . | - | -
CC1(C(=O)N2CCN(c3ccc([N+](=O)[O-])cc3)CC2)CC1(Cl)Cl (stereo not drawn) | - | - | - | - | - | -
CCn1c(=NC(=O)CCS(=O)(=O)c2ccccc2)sc2cccc(OC)c21 | 58.3 | - | - | - | - | -
Cc1cc(N2CCN(C(C(=O)NC3CCCC3)c3ccc(-c4ccccc4)cc3)CC2)c2ccccc2n1 (stereo not drawn) | . | . | . | . | . | -
Cc1nn(C(C)C)c(C)c1CN1CCC(C(=O)Nc2cccc(-c3cccc(F)c3)c2)CC1 | - | - | - | 61 | - | -
COc1cc2ccccc2cc1C(=O)Nc1ccc(Cl)cn1 | - | - | - | - | - | -

Assay outcomes as filed in PubChem.
